Screening results deposited in PubChem by National Center for Advancing Translational Sciences (NCATS).
Compounds with a hit are over-represented: about 6.5% of the library has one in this group of screens.
Lassa entry inh – Lassa virus entry inhibition; Lassa virus pseudotype entry inhibition, cell reporter; Potency, µM (doses to about 37.9 µM), actives largely listed as inhibitors; hit rate 1.2% among 300,000; AID 540256; calls by dose curve; tested in HEK293 cells; also: nearly all actives have a fitted effect of over 50% in size
HCMV antiviral – inhibitors of human cytomegalovirus. AID 1259415. activity change, negative = inhibition, % at 57.5 µM. HFF cells, HCMV-luciferase reporter, 72 h; active compounds read low. hit rate 4.5% among 410,000; in the data active = activity change below about -60%; inconclusive = no clear call, values can overlap the other calls; inactive = above about -39%
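Cell-based, HFFs, 1000 cells/well, 16 h 37C; cpds in DMSO + HCMV-luc, MOI 1 PFU/cell; 72 h 37C; OneGlo luminescence after 5 min RT; norm. to buffer vs Salinomycin 10uM.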
MARV entry inh – blocks Marburg virus binding to or entry into cells; Marburg virus pseudotyped entry inhibition, cell reporter; Potency, µM (titrated, usually from 37.8 µM), usual class: inhibitors; hit rate 1.8% among 300,000; calls by dose curve; tested in HEK293 cells
VACV Venus inh – vaccinia inhibition (Venus reporter) | hit rate 0.46% among 330,000 | Vaccinia virus Venus reporter expression, fluorescence | Potency, µM (top dose mostly 36.5 µM), hits mostly inhibitors; calls by dose curve; tested in A549 cells; also: nearly all actives have a fitted effect of over 30% in size
FMDV antiviral – foot and mouth disease virus antiviral activity. FMDV antiviral cell-based qHTS. Potency, µM (doses to about 57.9 µM), usual class: inhibitors. hit rate 1.2% among 410,000; calls by dose curve; tested in HEK293T cells; also: read-out not given here; nearly all actives have a fitted effect of over 45% in size
Vaccinia mCherry – inhibitors of vaccinia virus infection (mCherry reporter signal) | Vaccinia virus mCherry reporter infection, fluorescence | Potency, µM (highest dose often 36.5 µM), hits mostly inhibitors | hit rate 0.63% among 310,000 | AID 720579; calls by dose curve; tested in A549 cells; also: nearly all actives have a fitted effect of over 35% in size
G2M arrest HeLa – HeLa G2/M cell cycle arrest induction; HeLa cell cycle G2/M arrest, Hoechst DNA content imaging; Potency, µM, actives largely listed as inhibitors; shares compounds with MARV entry inh; hit rate 60% among 25; AID 2441
WI-38 tox – counter-screen for perinucleolar compartment inhibitors: WI-38 cytotoxicity | shares compounds with MARV entry inh | WI-38 normal lung fibroblasts, ATPLite luminescence ATP viability, 24 h | Potency, µM (series often up to 46.1 µM), actives largely listed as inhibitors | 120 tested, under 10 active | AID 2729
PNC assembly inh – confirmation of perinucleolar compartment assembly inhibitors | PC3M PTB-GFP, PNC prevalence imaging, 16 h | AID 2730 | shares compounds with MARV entry inh | hit rate 50% among 120 | Potency, µM (doses to about 46.1 µM), actives largely listed as inhibitors
PC3M casp3-7 – activates caspase 3/7 in PC3M cells in PNC counter-screen; shares compounds with MARV entry inh; PC3M-GFP caspase 3/7 activation, luminescence, 24 h; activity change, positive = activation, % at 46.1 µM; 120 tested, under 10 active; AID 2731
Hits are given with their value; i = inactive; ? = inconclusive; nt = no result shown; ! = not confirmed by another sample; [ ] = dose if it differs, or a comment. Unless noted, calls follow the shape of the dose curve; as a rule, active = well fitted curve in the direction sought with a large enough effect; inconclusive = small, poorly fitted or top-dose-only effect, or another doubt; inactive = no such curve, though single readings can be large; an effect the other way counts as inactive or inconclusive.

SMILES	Lassa entry inh	HCMV antiviral	MARV entry inh	VACV Venus inh	FMDV antiviral	Vaccinia mCherry	WI-38 tox	PNC assembly inh	PC3M casp3-7	others
CCOc1cc(/C=N/NS(=O)(=O)c2ccccc2)ccc1OS(=O)(=O)c1ccc(C)cc1	i	i	?	i	i	nt	nt	nt	nt
CSc1nc(-c2ccc(C)cc2)nc(C(Cl)Cl)n1	?	nt	?	nt	i	nt	i	13µM	?
COc1ccc(N(C(=O)c2ccco2)C(C(=O)NC2CCCC2)c2ccc(N3CCOCC3)cc2)c(OC)c1 (centres undefined)	i	i	i	i	i	i	nt	nt	nt
O=c1c2ccccc2nnn1CSc1ccc2ccccc2n1	i	i	i	i	i	i	i	?	i
COc1ccc(Cc2nnc(N/N=C/c3ccc(O)cc3)[nH]c2=O)cc1OC	?	-100	?	?	i	1.1µM	?	?	i
CCC1(O)CC2CN(CCc3c([nH]c4ccccc34)[C@@](C(=O)OC)(c3cc4c(cc3OC)N(C=O)C3[C@]45CCN4CC=C[C@@](CC)([C@@H](OC(C)=O)[C@]3(O)C(=O)OC)[C@H]45)C2)C1 (some centres undefined)	nt	nt	13µM!	nt	nt	nt	nt	nt	nt	G2M arrest HeLa=?
CCn1c(CCNC(=O)c2cccs2)nnc1SCC(=O)Nc1cccc(Cl)c1	i	i	i	nt	i	nt	nt	nt	nt
CCOc1ccc(-c2cccc(NS(=O)(=O)c3cccc([N+](=O)[O-])c3)c2)nn1	nt	i	nt	i	i	i	nt	nt	nt
COC(=O)NCC(c1cccnc1)N1CCN(c2ccccc2F)CC1 (centres undefined)	nt	i	nt	i	i	i	nt	nt	nt
C#CCn1c(S(=O)(=O)Cc2ccc(C)cc2)nc(-c2ccccc2)c1-c1ccccc1	3.3µM	-95	4.6µM	i	i	i	i	7.9µM	i
Cc1cc2n(n1)CCC(=O)N2Cc1ccc(C(=O)Nc2cc(Cl)ccc2C)cc1	?	i	nt	i	i	i	nt	nt	nt
O=c1[nH][nH]c2c1[C@H](c1ccccc1)O[C@H](C1CCCCC1)C2	nt	i	nt	i	i	i	nt	nt	nt
COc1ccc2[nH]cc(CCNC(=O)Cc3ccc(F)cc3)c2c1	nt	i	nt	nt	i	nt	nt	nt	nt
CCN(CC)C(=O)N1c2ccccc2C=Cc2ccccc21	0.63µM	-81	1.1µM	?	?	nt	i	5µM	i
CCOC(=O)CSc1nc2c(sc3ccc([N+](=O)[O-])cc32)c(=O)n1Cc1ccco1	i	i	i	i	i	i	i	i	i
O=C(N/N=C/c1ccccc1O)c1cccc(C(F)(F)F)c1	?	-102	5.6µM	?	i	3.5µM	i	28µM	i
C/C(N)=C(/C#N)C(=O)COC(=O)c1cc(C)n(-c2ccc(F)cc2)c1C	?	i	2µM	i	i	?	i	13µM	i
CCOC(=O)NC1(Nc2ccc(C)cc2)Oc2ccccc2O1	?	i	i	i	i	i	i	i	i
Cc1ccc(CSc2nc3cccnc3n2Cc2ccc(C(=O)NCCc3cccs3)cc2)cc1	?	i	nt	i	i	i	nt	nt	nt
O=C1[C@@H]2[C@H]3[C@H](O)[C@H](O)CC(=NOC[C@@H](O)COCc4ccco4)[C@@H]3CC[C@H]2C(=O)N1Cc1ccccc1	nt	nt	i	nt	nt	nt	nt	nt	nt
Cc1cccc(N/C(N)=N/c2nc(C)cc(C)n2)c1	i	i	?	i	i	?	nt	nt	nt
CCCCn1c(N)c(N(CCOC)C(=O)CSc2ccccc2C)c(=O)[nH]c1=O	i	i	i	i	i	i	nt	nt	nt
Cc1onc(C(=O)N2C(C)CCCC2C)c1[N+](=O)[O-] (centres undefined)	i	?	?	i	i	i	nt	nt	nt
O=C(Nc1cccc(S(=O)(=O)N2CCCCCC2)c1)c1ccc2c(c1)OCO2	?	-62	?	?	i	i	i	i	i
COc1ccc(COC(=O)c2ccc(S(=O)(=O)N3CCCCC3)cc2)cc1OC	i	i	i	i	i	i	nt	nt	nt
SMILES	Lassa entry inh	HCMV antiviral	MARV entry inh	VACV Venus inh	FMDV antiviral	Vaccinia mCherry	WI-38 tox	PNC assembly inh	PC3M casp3-7	others
COc1cccc(CNC(=O)CCc2c(C)c3ccc(O)c(C)c3oc2=O)c1	i	i	?	i[7.34 µM]	i	i[7.34 µM]	nt	nt	nt
CCn1cc(C(=O)O)c(=O)c2c1CC(N1CCNCC1)=C(F)C2	nt	nt	i	nt	nt	nt	nt	nt	nt
O=C(CN1CCN(c2ncccn2)CC1)N1CCCc2c1c(=O)oc1ccc(O)cc21	i	i	i	?	i	nt	nt	nt	nt
Cc1cnc(NC(=O)COc2cccc3c2OC(C)(C)C3)s1	0.71µM	-88	?	i	i	7.9µM	i	7.9µM	i
CN(C)c1ccc(N=Nc2ccccc2C(=O)OCC(=O)NC2CCCC2)cc1	?	?	?	i	i	i	?	?	i
Cc1ccc(NC(=S)NCCc2ccc(S(N)(=O)=O)cc2)cc1C	i	i	i	i	i	i	i	i	i
CC12C=C(C=CCCc3ccco3)C(C)(C1)C(CCc1ccco1)CC2=O (centres undefined)	nt	nt	i	nt	nt	nt	nt	nt	nt
Cc1sc2nc(C3CC3)nc(SCC(=O)N3c4ccccc4CC3C)c2c1C (centres undefined)	1.8µM	nt	4.1µM	nt	i	nt	i	7.1µM	i
Cc1ccc(Cl)cc1N(CC(=O)N1CCCCCC1)S(C)(=O)=O	i	i	i	i	i	i	i	i	i
COc1cccc(C2C3=C(Nc4[nH]n(-c5ccccc5)c(=O)c42)c2ccccc2C3=O)c1 (centres undefined)	i	nt	i	nt	nt	nt	nt	nt	nt
COc1cccc2sc(N(Cc3cccnc3)C(=O)C3CCCCC3)nc12	?	i	nt	i	i	i	nt	nt	nt
CNC1=C(N(C(C)=O)c2ccc(Br)cc2)C(=O)c2ccccc2C1=O	5.6µM	-100	2.3µM	5.6µM	8.9µM	?	?	?	?
C/C(=N/OCO/N=C(/C)c1ccc(F)cc1)c1ccc(F)cc1	3.2µM	i	?	i	i	i	i	22µM	i
Cn1c(=O)n(CCOc2ccccc2Cl)c2ccccc21	i	i	?	i	i	nt	nt	nt	nt
CN1C=CC(=C2C(=O)c3ccccc3C2=O)C=C1	nt	nt	i	nt	nt	nt	nt	nt	nt
COc1ccccc1NC1=C(N2CCCCC2)C(=O)c2ccccc2C1=O	?	nt	?	10µM	10µM	?	i	11µM	?
Clc1ccc(Nc2ncnc3c2cnn3-c2ccccc2)cc1	nt	i	nt	?	i	i	nt	nt	nt
CNC(=S)N/N=C/c1cn(CCOc2ccccc2OC)c2ccccc12	i	i	?	7.1µM	i	4.5µM	i	?	i
COc1ccc(OCC(=O)N2CCC(c3nc4ccccc4s3)CC2)cc1	i	i	?	i	i	i	nt	nt	nt
Cc1cc(C(=O)COc2ccccc2Cl)c(C)n1-c1ccc2c(c1)OCO2	4.1µM	i	16µM	i	i	i	i	7.9µM	i
Cc1cc2ccccc2c[n+]1CC(=O)c1ccc(F)cc1	nt	nt	nt	i	nt	i	nt	nt	nt
